{"source": "the supplement of paper PMC9177965", "note": "Where “and” joins values, the source holds several entries; their conditions need not be identical. Identical values can stand only once.", "data": [{"system": "HT29 sg-Ctrl (RNF43 wildtype)", "experiment": "cell viability activity relative to DMSO (negative = inhibition); higher = more viable cells (less growth inhibition)", "details": "5 µM; 96 h", "experimental": "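Broad Repurposing Library primary screen at a single dose of 5 uM. HT29 sg-Ctrl and HT29 RNF43 G659fs CRISPR-edited isogenic cells were seeded at 2500 cells/well in 384-well plates in duplicate and treated for 96 h. Viability was read by CellTiter-Glo and reported as % activity relative to DMSO, with MG132 as the positive control (negative = growth inhibition).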", "values": [{"compound": "C[C@@]1(CO)[C@H](O)CC[C@@]2(C)[C@H]1CC[C@H]1C[C@@H]3C[C@@]12CC[C@]3(O)CO", "cell viability activity": "-34.1%"}, {"compound": "C[C@]12CC[C@H](O)C[C@H]1CC[C@@H]1[C@@H]2CC[C@]2(C)[C@@H](C3=CC(=O)OC3)CC[C@]12O", "cell viability activity": "-86.7%"}, {"compound": "COC(=O)C[C@](O)(CCC(C)(C)O)C(=O)O[C@@H]1C(OC)=C[C@]23CCCN2CCc2cc4c(cc2[C@H]13)OCO4", "cell viability activity": "-83.6%"}, {"compound": "C[C@@H]1CC[C@@]2(OC1)O[C@H]1C[C@H]3[C@@H]4CC=C5C[C@@H](O[C@@H]6O[C@H](CO)[C@@H](O[C@@H]7O[C@@H](C)[C@H](O)[C@@H](O)[C@H]7O)[C@H](O)[C@H]6O[C@@H]6O[C@@H](C)[C@H](O)[C@@H](O)[C@H]6O)CC[C@]5(C)[C@H]4CC[C@]3(C)[C@H]1[C@@H]2C", "cell viability activity": "-63.5%"}, {"compound": "COc1ccc(CCN2CCC(Nc3nc4ccccc4n3Cc3ccc(F)cc3)CC2)cc1", "cell viability activity": "-3.92%"}, {"compound": "C[C@H]1CCC/C=C/[C@@H]2C[C@H](O)C[C@H]2[C@H](O)/C=C/C(=O)O1", "cell viability activity": "-98.3% and -96.8%"}, {"compound": "COc1ccc(C[C@H]2NC[C@H](O)[C@H]2OC(C)=O)cc1", "cell viability activity": "-95.3%"}, {"compound": "COc1cc([C@@H]2c3cc4c(cc3[C@H](O)[C@H]3COC(=O)[C@H]23)OCO4)cc(OC)c1OC", "cell viability activity": "-58.2%"}, {"compound": "Oc1cc(Cl)ccc1Oc1ccc(Cl)cc1Cl", "cell viability activity": "-92.8%"}, {"compound": "CCCCCCCCCCCCCCCC[n+]1ccccc1", "cell viability activity": "-79.9%"}, {"compound": "C[C@]12O[C@H](C[C@]1(O)CO)n1c3ccccc3c3c4c(c5c6ccccc6n2c5c31)CNC4=O", "cell viability activity": "-84.6%"}, {"compound": "CN1CCN(c2cccc3[nH]c(=O)oc23)CC1", "cell viability activity": "-54.8%"}, {"compound": "c1ccc2c(c1)[I+]c1ccccc1-2", "cell viability activity": "-52.1%"}, {"compound": "C/C(=C\\c1csc(C)n1)[C@@H]1C[C@@H]2O[C@@H]2CCC[C@H](C)[C@H](O)[C@@H](C)C(=O)C(C)(C)[C@@H](O)CC(=O)O1", "cell viability activity": "-51.9%"}, {"compound": "C[C@]12CC[C@H]3[C@@H](CC[C@]4(O)C[C@@H](O)CC[C@]34C=O)[C@@]1(O)CC[C@@H]2C1=CC(=O)OC1", "cell viability activity": "-75.5%"}, {"compound": "C[C@@H]1O[C@@H](O[C@H]2C[C@@H](O)[C@]3(CO)[C@H]4[C@H](O)C[C@]5(C)[C@@H](C6=CC(=O)OC6)CC[C@]5(O)[C@@H]4CC[C@]3(O)C2)[C@H](O)[C@H](O)[C@H]1O", "cell viability activity": "-87.7% and -89.1%"}, {"compound": "CO[C@H]1C[C@H](O[C@H]2CC[C@@]3(C)[C@H](CC[C@@H]4[C@@H]3CC[C@]3(C)[C@@H](C5=CC(=O)OC5)[C@@H](OC(C)=O)C[C@]43O)C2)O[C@@H](C)[C@@H]1O", "cell viability activity": "-90.4%"}, {"compound": "Clc1cccc(SC2CCNCC2)n1", "cell viability activity": "-64.7%"}, {"compound": "Cc1sc2c(c1C)C(c1ccc(Cl)cc1)=N[C@@H](CC(=O)OC(C)(C)C)c1nnc(C)n1-2", "cell viability activity": "-61.7%"}, {"compound": "NC(=O)c1cn([C@@H]2O[C@H](CO)[C@@H](O)[C@H]2O)c2ncnc(N)c12", "cell viability activity": "-93%"}, {"compound": "C[C@@H]1O[C@@H](O[C@@H]2C=C3CC[C@@H]4[C@H](CC[C@]5(C)[C@@H](c6ccc(=O)oc6)CC[C@]45O)[C@@]3(C)CC2)[C@H](O)[C@H](O)[C@H]1O", "cell viability activity": "-87.4%"}, {"compound": "COc1cccc2c1C(=O)c1c(O)c3c(c(O)c1C2=O)C[C@@](O)(C(=O)CO)C[C@@H]3O[C@H]1C[C@H](N2CCO[C@H](OC)C2)[C@H](O)[C@H](C)O1", "cell viability activity": "-95.3%"}, {"compound": "CCNC(=O)C[C@@H]1N=C(c2ccc(Cl)cc2)c2cc(OC)ccc2-n2c(C)nnc21", "cell viability activity": "-59.5%"}, {"compound": "CC[C@@H]1/C=C/C=C/C[C@H](C)[C@H](O)[C@](C)(O)C(=O)[C@H](C)[C@@H](O)[C@H](C)C(=O)[C@H](C)[C@@H](O)[C@H](C)/C=C/C(=O)O[C@H]2[C@@H](C)[C@@H](CC1)O[C@@]1(CC[C@@H](C)[C@@H](C[C@H](C)O)O1)[C@@H]2C", "cell viability activity": "-42.2%"}, {"compound": "O=C(C[C@H]1NCCC[C@@H]1O)Cn1cnc2cc(Br)c(Cl)cc2c1=O", "cell viability activity": "-86.5%"}, {"compound": "CC1CC(C)C(=O)C(C(O)CC2CC(=O)NC(=O)C2)C1", "note": "(stereo not given)", "cell viability activity": "-81.2%"}, {"compound": "Cc1sc2c(c1C)C(c1ccc(Cl)cc1)=N[C@@H](CC(=O)Nc1ccc(O)cc1)c1nnc(C)n1-2", "cell viability activity": "-59.2%"}, {"compound": "Fc1cc(F)c2c(c1)[C@H]1C=CC[C@H]1C(c1cccnc1)N2", "note": "(stereo not given in full)", "cell viability activity": "-92.9% and -73.9%"}, {"compound": "Oc1cccc2cccnc12", "cell viability activity": "-34.8%"}, {"compound": "C/C(=C\\c1csc(C)n1)[C@@H]1C[C@@H]2O[C@]2(C)CCC[C@H](C)[C@H](O)[C@@H](C)C(=O)C(C)(C)[C@@H](O)CC(=O)O1", "cell viability activity": "-72.3%"}, {"compound": "N#CC(C#N)=NNc1cccc(Cl)c1", "cell viability activity": "-68.2%"}, {"compound": "COc1cc2c(c(OC)c1OC)-c1ccc(OC)c(=O)cc1[C@@H](NC(C)=O)CC2", "cell viability activity": "-46.1% and -57.8%"}, {"compound": "C/C=C(\\C)C(=O)N[C@@H](c1ccccc1)[C@@H](O)C(=O)O[C@H]1C[C@@]2(O)[C@@H](OC(=O)c3ccccc3)[C@@H]3[C@]4(OC(C)=O)CO[C@@H]4C[C@H](O)[C@@]3(C)C(=O)[C@H](OC(C)=O)C(=C1C)C2(C)C", "cell viability activity": "-69.3%"}, {"compound": "COc1cc2cc(c1Cl)N(C)C(=O)C[C@H](OC(=O)C(C)C)[C@]1(C)O[C@@H]1[C@H](C)[C@@H]1C[C@@](O)(NC(=O)O1)[C@H](OC)/C=C/C=C(\\C)C2", "cell viability activity": "-61.7%"}, {"compound": "CC(=O)O[C@@]12CO[C@@H]1C[C@H](O)[C@@]1(C)C(=O)[C@H](O)C3=C(C)[C@@H](O)C[C@@](O)([C@@H](OC(=O)c4ccccc4)[C@H]21)C3(C)C", "cell viability activity": "-62.6%"}, {"compound": "C[C@]12CC[C@H](O)C[C@H]1CC[C@@H]1[C@@H]2C[C@@H](O)[C@]2(C)[C@@H](C3=CC(=O)OC3)CC[C@]12O", "cell viability activity": "-79.8%"}, {"compound": "CC(=O)O[C@H]1C[C@H](O[C@H]2[C@@H](O)C[C@H](O[C@H]3[C@@H](O)C[C@H](O[C@H]4CC[C@@]5(C)[C@H](CC[C@@H]6[C@@H]5C[C@@H](O)[C@]5(C)[C@@H](C7=CC(=O)OC7)CC[C@]65O)C4)O[C@@H]3C)O[C@@H]2C)O[C@H](C)[C@H]1O[C@@H]1O[C@H](CO)[C@@H](O)[C@H](O)[C@H]1O", "cell viability activity": "-89.1%"}, {"compound": "Cn1c(COP(=O)(NCCBr)NCCBr)cnc1[N+](=O)[O-]", "cell viability activity": "-27.3%"}, {"compound": "CC(C)(C)c1cc(C=C(C#N)C#N)cc(C(C)(C)C)c1O", "cell viability activity": "-67.3%"}, {"compound": "O=C1/C(=C/c2ccccc2)C[C@@]2(O)C3Cc4ccc(O)c5c4[C@@]2(CCN3CC2CC2)[C@H]1O5", "cell viability activity": "-66%"}]}]}
